# A selection: hits, their analogues and other compounds. The true share with any hit is near 2.3%.
# M1 ag: human M1 muscarinic receptor agonists, primary screen, Fluo-8 calcium fluorescence, CHO-K1 cells, HTS; Muscarinic acetylcholine receptor M1 (Homo sapiens), P11229; CHO-K1 hM1, agonist mode; 0% DMSO, 100% acetylcholine EC100; activation, % at 3 µM; hit rate 0.33% among 360,000;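 active = activation above the run's mean compound activation plus 3 SD, cut at about 16% in these data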;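 note: peak over basal fluorescence ratio within a 140 s kinetic read after compound addition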
# Target sequence (P11229 whole entry, looked up): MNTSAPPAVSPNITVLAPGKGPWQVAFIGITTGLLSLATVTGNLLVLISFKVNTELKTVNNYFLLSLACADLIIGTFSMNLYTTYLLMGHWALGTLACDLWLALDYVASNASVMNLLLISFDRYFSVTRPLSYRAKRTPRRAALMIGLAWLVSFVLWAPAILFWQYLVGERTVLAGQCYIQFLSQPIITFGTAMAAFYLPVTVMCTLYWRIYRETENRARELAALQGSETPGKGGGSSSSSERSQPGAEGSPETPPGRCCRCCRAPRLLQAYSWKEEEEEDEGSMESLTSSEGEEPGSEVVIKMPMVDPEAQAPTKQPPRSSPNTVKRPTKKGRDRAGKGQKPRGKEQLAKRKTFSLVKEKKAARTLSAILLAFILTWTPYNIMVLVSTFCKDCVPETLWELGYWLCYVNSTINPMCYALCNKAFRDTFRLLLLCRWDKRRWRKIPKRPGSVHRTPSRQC
# M1 PAM parental: nonselective calcium activators in parental CHO-K1 cells, primary screen, counter-screen for M1 PAM project, cell-based, Fluo-8 calcium fluorescence, full deck, 1536-well; hit rate 0.02% among 360,000; ATP EC20; 0% at ATP EC20, 100% at ATP max; activation, % at 3 µM;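 active = activation above the run cutoff, the mean activation of all test compounds plus 3 SD, cut at about 40% in these data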;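 note: peak over basal fluorescence ratio in a 140 s read after ATP addition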
# CHRM1 PAM: human M1 muscarinic receptor positive allosteric modulators, primary screen, CHO-K1 cells, Fluo-8 calcium fluorescence, 1536-well. Muscarinic acetylcholine receptor M1 (Homo sapiens), P11229. CHO-K1 hM1, ACh EC20; 0% = ACh EC20, 100% = maximal ACh. activation, % at 3 µM. hit rate 0.088% among 360,000. AID 588819, 2011; in the data active = activation above about 19%, passing the limit was not always enough
# M1 ag parental: counter-screen for M1 agonists: effect in parental CHO-K1 cells; Fluo-8 calcium fluorescence; scaled to maximal ATP response, vehicle zero; activation, % at 3 µM; hit rate 0.48% among 360,000; in the data active = activation above about 15%;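 note: untransfected CHO-K1 host cells lacking M1 receptor as counterscreen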
# CHO-K1 Ca antag: M1 antagonist counterscreen hit in parental CHO-K1 cells | AID 602250 | inhibition, % at 3 µM | ATP-induced calcium, Fluo-8 fluorescence | hit rate 0.6% among 360,000;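 active = inhibition above a per-plate cutoff, the plate's mean sample inhibition plus 3 SD, cut at about 24% in these data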
# CHRM1 antagonist: human M1 muscarinic receptor antagonists, primary screen, CHO-K1 cells, Fluo-8 calcium fluorescence, 1536-well; CHO-K1 hM1, ACh EC80 antagonist; inhibition, % at 3 µM; hit rate 1.3% among 360,000; AID 588852, 2011;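 active = percent inhibition above its own plate's cutoff, namely the mean of that plate's compound wells plus 3 SD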;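 note: peak over basal fluorescence ratio during 140 s after agonist addition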
# Hits are given with their value; - = inactive; . = no result given.
SMILES,M1 ag,M1 PAM parental,CHRM1 PAM,M1 ag parental,CHO-K1 Ca antag,CHRM1 antagonist
O=C(Cc1ccc(NS(=O)(=O)c2cccc(C(F)(F)F)c2)cc1)NCCN1CCOCC1,-,-,-,-,-,-
Cc1cc(Oc2ccccc2)nc(NCc2ccccc2)n1,-,-,-,-,37.8,-
CCOC(=O)C1CCCN(Cc2nc(Cc3cccc(F)c3)no2)C1 (stereo not drawn),33.1,-,-,-,-,-
CCC(C)N1C(=O)C2C(C(=O)Nc3cccc(OC)c3)C3C=CC2(O3)C1C(=O)NC1CCCCC1C (stereo not drawn),-,-,-,-,28,-
Cn1cccc1C(NC(=O)c1ccccc1)C(Cl)(Cl)Cl (stereo not drawn),-,-,-,-,-,-
CC1(Cc2ccccc2Cl)C(=O)Nc2c(Cl)ccc(Cl)c21 (stereo not drawn),-,-,-,-,-,-
Nc1ccc2cc3[nH]c4cc(N)ccc4c3nc2c1,36,-,-,33,57,57
COC(=O)c1ccc(Cn2c(O)c(N=O)c3ccccc32)o1,-,-,-,-,-,-
Cc1cccc([C@@H]2C[C@H]3CN(Cc4cccc(Cl)c4)C(=O)[C@]34CCCN24)n1,-,-,-,-,-,23.3
COc1cccc(CNC(=O)C2CCN(S(=O)(=O)c3ccc4c(c3)CC(C)N4C(C)=O)CC2)c1 (stereo not drawn),-,-,-,-,-,-
Cc1nc2c(c(=O)c3ccccc3n2C)c(=O)n1C1CCCCCC1,-,-,-,-,-,-
CCOC(=O)C1CCCN(C2CCN(Cc3nc(-c4ccccc4)no3)CC2)C1 (stereo not drawn),41.7,-,-,-,-,42.4
O=C1C(Cl)=C(N2CCCCCC2)C(=O)N1c1ccccc1,-,-,-,-,-,36
COc1ccccc1C1C(C#N)=C(N)Oc2cc(C)n(Cc3ccccn3)c(=O)c21 (stereo not drawn),-,-,-,-,-,-
Cc1nc(CNC(=O)CC2C(=O)NCCN2Cc2ccc(F)cc2)cs1 (stereo not drawn),-,-,-,-,-,-
CCCC1CC(C)(C(=O)CSc2n[nH]c(-c3ccccc3)n2)OC1=O (stereo not drawn),-,-,-,-,-,30
O=C(O)c1ccc(-c2ccc(/C=N/Nc3ccc([N+](=O)[O-])cc3)o2)cc1,18,-,-,-,-,-
COC(=O)c1oc2c(c1C)C1(CCC2)SCCS1,-,-,-,-,-,30.5
O=C(Nc1ccncc1)C1CCC(CNS(=O)(=O)c2cccc3nsnc23)CC1 (stereo not drawn),-,-,-,-,-,-
Cc1ccc(C)c(N2CCN(C(=O)CCc3nc(-c4cccc(Cl)c4)no3)CC2)c1,-,-,-,-,-,-
COc1ccc(CCN2C(=O)CS/C2=N\NC(=O)c2cccs2)cc1OC,-,-,-,18,-,-
Cc1cc(N2CCN(C)CC2)ccc1NC(=O)c1cccc(S(=O)(=O)N2CCc3ccccc3C2)c1,-,-,-,-,-,79.2
Cc1cccc(CN(C)C)c1CC(O)(c1ccccc1)c1ccccc1,-,-,-,-,-,-
CCN1CCN(c2ccc(NC(=O)c3cccc(S(=O)(=O)N4CCCC4)c3)cc2)CC1,-,-,-,-,-,74.3
CCCCNC(=O)c1ccc2nc(CC)c(N(C)Cc3ccc(OC)cc3)n2c1,-,-,-,-,-,-
SMILES,M1 ag,M1 PAM parental,CHRM1 PAM,M1 ag parental,CHO-K1 Ca antag,CHRM1 antagonist
COc1ccc(S(=O)(=O)Nc2ccc3c(c2)C(=O)N([C@H](C)CO)C[C@H](C)[C@@H](CN(C)Cc2ccncc2)OCCCC[C@@H](C)O3)cc1,-,-,-,-,-,-
CCCC(=O)Nc1cc(-c2nn(C)c(=O)c3ccccc23)ccc1OC,-,-,-,-,24,-
CCOc1c(Br)cc(C(=O)N2CCCN(C)CC2)cc1OC,-,-,-,-,-,-
CCCc1nc(Cl)c(C#N)c2c1CCCC2,21.6,-,-,-,-,-
Cc1ccc2c(C)c(C(=O)N(Cc3ccccc3)C3CCS(=O)(=O)C3)oc2c1 (stereo not drawn),-,-,-,-,-,-
Nc1nc(NCCCN2CCOCC2)nc(NCc2ccccc2)c1[N+](=O)[O-],-,-,-,-,-,66
COc1ccccc1OCC(=O)Nc1ncc(C)s1,-,-,-,-,-,-
O=C(Nc1ccc(S(=O)(=O)NC2=NCCCCC2)cc1)c1cccc(OC(F)F)c1,-,-,-,-,-,-
Cc1ccc(S(=O)(=O)N2CCN(C(=O)C3CSC4(C)CCC(=O)N34)CC2)cc1C (stereo not drawn),-,-,-,-,-,-
NC(=O)c1ccc(C(F)(F)F)n(Cc2c(Cl)cccc2Cl)c1=O,-,-,20,-,-,-
COC(=O)C1CCN(C(=O)CN(C)Cc2ccc(C(C)(C)C)cc2)CC1,-,-,-,-,-,33.9
Cc1ccc2cc(CN(Cc3cccs3)Cc3nnnn3CC3CCCO3)c(=O)[nH]c2c1C (stereo not drawn),-,-,-,-,24,-
CCCCN(C(=O)Cc1ccc(S(=O)(=O)N2CCOCC2)s1)c1c(N)n(CC(C)C)c(=O)[nH]c1=O,-,-,-,-,-,-
O=C(NCCc1ccc(F)cc1)c1cccc2c1C(=O)c1ccc(N3CCC(Cc4ccccc4)CC3)cc1S2(=O)=O,20.4,-,-,-,-,-
C[C@H](NC(=O)[C@@H]1CCCN1C(=O)[C@@H]1CCCN1C(=O)c1cccc2ccccc12)c1ccccc1,.,-,.,-,-,.
Cc1ccc(S(=O)(=O)NC(=O)C2(C)CCN2C(=O)Cc2ccc(-c3ccccc3)cc2)cc1 (stereo not drawn),-,-,-,-,-,-
CCOc1ccc(S(=O)(=O)NC(C)C(=O)NCc2cccnc2)cc1 (stereo not drawn),-,-,-,-,-,-
Cc1ccc(C2(C)NC(=O)N(CC(=O)Nc3cccnc3Cl)C2=O)cc1 (stereo not drawn),-,-,-,-,-,-
CCC(C)[C@H]1COCCS(=O)(=O)N1Cc1ccc(Cl)cc1Cl (stereo partly drawn),-,-,-,-,-,-
C=CCNC(=O)/C(=C/c1cccc([N+](=O)[O-])c1)NC(=O)c1ccco1,-,-,-,15,-,-
FC(F)(F)c1nnc2c(Sc3ccc(Cl)cc3)nc3ccccc3n12,-,-,-,-,39,-
CCSc1nnc(NC(=O)c2ccc(Br)s2)s1,-,-,-,-,-,-
CCCCOc1ccc(C(=O)N/C(=C\c2ccc(OC)cc2)C(=O)OCc2ccco2)cc1,-,-,-,16,-,-
O=C(CCc1nc2ccccc2c(=O)[nH]1)Nc1nc(-c2cccs2)cs1,-,-,-,18,-,-
CCOC(=O)c1sc(NC(=O)c2cccs2)cc1C,-,-,-,-,-,-
CCOC(=O)[C@@H]1[C@H]2COc3cc(OC)ccc3[C@@H]2N2C(=O)N(c3ccc(C(F)(F)F)cc3)C(=O)[C@@]12C,-,-,-,-,-,-
